Among the data in PubChem BioAssay (Tox21) are Potency and activity change, negative = inhibition values, retold here.

Values without a mark were called inactive. A call without a number means that no potency is given here. Calls of active or inactive are those of the source. Calls follow the shape of the full dose curve.
Potency is read from the fitted curve at half-maximal effect.

The target of the assay is Acetylcholinesterase (Homo sapiens) (UniProt P22303). The assay is described as follows: Acetylcholinesterase (AChE) small molecule antagonists: enzyme-based qHTS assay (AID 1347397). Also: nearly all actives have a fitted effect of over 55% in size. The conditions noted are these: Potency: AChE enzyme activity inhibition; outcome: AChE enzyme activity inhibition; series mostly up to 115 µM. The text has this: National Center for Advancing Translational Sciences [NCATS]
Sequence of Acetylcholinesterase (Homo sapiens) (P22303 whole entry, looked up): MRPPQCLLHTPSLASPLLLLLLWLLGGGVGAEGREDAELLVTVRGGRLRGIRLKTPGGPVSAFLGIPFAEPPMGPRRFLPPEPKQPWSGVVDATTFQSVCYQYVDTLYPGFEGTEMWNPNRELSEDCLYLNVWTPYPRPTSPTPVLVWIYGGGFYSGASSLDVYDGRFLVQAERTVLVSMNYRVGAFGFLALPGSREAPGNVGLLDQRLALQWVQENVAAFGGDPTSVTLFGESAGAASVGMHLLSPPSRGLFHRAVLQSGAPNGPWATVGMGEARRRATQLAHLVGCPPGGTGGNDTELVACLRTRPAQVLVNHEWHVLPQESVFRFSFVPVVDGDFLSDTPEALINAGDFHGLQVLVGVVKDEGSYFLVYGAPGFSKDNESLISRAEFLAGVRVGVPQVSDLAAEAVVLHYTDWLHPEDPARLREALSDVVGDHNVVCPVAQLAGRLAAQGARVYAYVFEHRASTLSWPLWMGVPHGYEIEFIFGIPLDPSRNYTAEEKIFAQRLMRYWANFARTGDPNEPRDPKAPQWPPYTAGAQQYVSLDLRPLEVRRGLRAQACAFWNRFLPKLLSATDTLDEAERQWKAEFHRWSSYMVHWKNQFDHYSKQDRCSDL
Division of Preclinical Innovation [DPI]
U.S. Environmental Protection Agency [EPA]
National Institutes of Environmental Health Sciences [NIEHS]
National Toxicology Program [NTP]
U.S. Food and Drug Administration [FDA]
Acetylcholinesterase (AChE) is the primary cholinesterase in the body that hydrolyzes a key neurotransmitter, acetylcholine. Inhibition of AChE activity can lead to neurotoxicity. The known inhibitors include organophosphorous pesticides (OP), chemical warfare agents, drugs, and various phytochemicals.
An enzyme-based assay with the recombinant human AChE and Amplite Colormetric acetylcholinesterase assay kit (AAT Bioquest, Sunnyvale, CA) was used to evaluate the chemicals in the Tox21 10K library that inhibit AChE activity. The assay uses 5, 5-dithiobis-(2-nitrobenzoic acid) (DTNB) to quantify the thiocholine produced from the hydrolysis of acetylthiocholine by AChE.
Tox21 Assay Protocol Summary:
For the enzyme-based AChE assay, recombinant human AChE (50 mU/mL) in 4 uL/well was dispensed into black, clear-bottom 1536-well plates using a Multidrop Combi dispenser (Thermo Scientific, MA). Then, 23 nL of compound or DMSO (vehicle control) was transferred into the assay plates by a Pintool Station (Wako Automation, CA). The plates were incubated for 30 min at room temperature, followed by the addition of 4 uL of colorimetric detection cocktail solution (DTNB, acetylthiocholine) into each well using a Flying Reagent Dispenser (Beckman Coulter, CA) and then 10 min incubation at room temperature.
Consider `O=C(/N=N/C(=O)OCc1ccccc1)OCc1ccccc1`, for which the Potency entry was “inactive”.
Still for that read-out and setting: the result for `CCCC(=O)OCC` reads “inactive”; that for `COC(=O)C1=C(C)NC(COC(N)=O)=C(C(=O)OC(C)C)C1c1cccc(Cl)c1Cl` (stereo not given), “inactive”.
Same read-out and setting: the value for `Cc1onc(-c2ccccc2)c1-c1ccc(S(N)(=O)=O)cc1` was “inactive”; that for `COc1ccccc1OCCNCC(O)COc1cccc2[nH]c3ccccc3c12` (stereo not given) was “inactive”; that for `COc1cc2nc(N(C)CCCNC(=O)C3CCCO3)nc(N)c2cc1OC` (stereo not given) was 24.5 µM (active).
The same measure, in the same setting: the result for `CC1=C(O)C(=O)C(C)O1` (stereo not given) reads “inactive”; that for `CCCc1ccc(OC)cc1`, “inactive”; that for `CCCCCCCCCCCCCC(=O)OC`, “inactive”.
Turning to `NC(=O)NC1N=C([O][Al])NC1=O` (stereo not given), the Potency result was “inactive”.
Still for that read-out and setting: the value for `CCN(CC)c1ccc(C=O)cc1` was “inactive”.
The same measure, in the same setting: the result for `CC1=CP(=O)(c2ccccc2)CC1` (stereo not given) reads “inactive”; that for `CC(C)CC(O)CC(C)C`, “inactive”.
As for `C/C=C/C(=O)CC`, the activity change, negative = inhibition was 0.0718% [at 23.6 µM].
With `CC1=CC[C@@]23C[C@@H]1C(C)(C)[C@@H]2CC[C@H]3C`, the Potency entry was “inactive”.
Consider `C=C(C)C(=O)OCC(O)COc1ccc(C(C)(C)c2ccc(OCC(O)COC(=O)C(=C)C)cc2)cc1` (stereo not given), for which the Potency entry was “inactive”.
`OCCC(F)(F)C(F)(F)C(F)(F)C(F)(F)C(F)(F)C(F)(F)F`: the Potency result was “inactive”.
On the same count and under the same terms, the value for `CCn1c(=O)c2c(nc(/C=C/c3ccc(OC)c(OC)c3)n2C)n(CC)c1=O` was “inactive”; that for `COc1ccccc1OCC(O)CN1CCN(CC(=O)Nc2c(C)cccc2C)CC1` (stereo not given) was “inactive”.
For `CN(CCOc1ccc(NS(C)(=O)=O)cc1)CCc1ccc(NS(C)(=O)=O)cc1`, the Potency entry was “inactive”.
Still for that read-out and setting: the result for `Oc1cc2ccccc2c2ccccc12` reads “inactive”; that for `CN1C(=O)N(c2ccccc2Br)Cc2cnc(Nc3ccc4c(c3)OCC(CO)O4)nc21` (stereo not given), “inactive”.
Consider `C[N+]1(C)CCCC(OC(=O)C(O)(c2ccccc2)c2ccccc2)C1` (stereo not given), for which the Potency result was “inactive”.
Consider `O=C1CCC(=O)N1`, for which the Potency result was “inactive”.
In the case of `CC(C)c1ccccc1`, the Potency result was “inactive”.
Same read-out and setting: the value for `CCOC(=O)c1ccccc1O` was “inactive”; that for `OCCCCCCO` was “inactive”; that for `C=C(C)CS(=O)(=O)O` was “inactive”.
On the same count and under the same terms, the value for `C=CC(C)(O)CC/C=C(\C)CCC=C(C)C` (stereo not given) was “inactive”; that for `Clc1cc(Cl)cc(Cl)c1` was “inactive”.
On the same count and under the same terms, the value for `CC1=NN(c2ccc(S(=O)(=O)O)cc2)C(=O)C1N=Nc1ccccc1` (stereo not given) was “inactive”; that for `CN(C)C(=O)Nc1ccc(Oc2ccc(Cl)cc2)cc1` was “inactive”.
As to `COC(=O)[C@]1(C)CCC[C@@]2(C)[C@H]1CC=C1C=C(C(C)C)CC[C@@H]12`, the Potency entry is “inactive”.
The same measure, in the same setting: the value for `c1ccc(CCCc2ccccn2)cc1` was “inactive”; that for `Cc1cc(O)c(C(C)(C)C)cc1C(C)(C)C` was “inactive”; that for `OCC(F)(F)F` was “inactive”.
As to `N#CSCSc1nc2ccccc2s1`, the Potency entry was “inactive”.
As for `CC(=O)OCC(=O)Nc1cc(C#N)cc(NC(=O)COC(C)=O)c1Cl`, the Potency entry is “inactive”.
Turning to `CCN(CC)CCNC(C(=O)OCCC(C)C)c1ccccc1` (stereo not given), the Potency result is “inactive”.
Same read-out and setting: the result for `C[C@@H]1C[C@H]2[C@@H]3CCC4=CC(=O)C=C[C@]4(C)[C@@]3(Cl)[C@@H](O)C[C@]2(C)[C@@]1(OC(=O)c1ccco1)C(=O)CCl` reads “inactive”.
